Only some compounds are listed: those with a hit (about 4.2% of all), similar ones and a draw of the others.
FBA Mtb inh: inhibitors of M. tuberculosis fructose-bisphosphate aldolase; purified M. tuberculosis FBA, fluorescence read-out; AID 588726; actives 2.3% (n = 360,000); inhibition, % at 1 µM; in the data active means inhibition above about 27%;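 further: 0% = vehicle and 100% = reference inhibitor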
Mtb betalactam: beta-lactam sensitization of Mtb H37Rv; M. tuberculosis H37Rv growth with meropenem, percent inhibition; inhibition, % at 25 µM; actives 0.27% (n = 330,000); AID 434955; call rule not given here;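 further: growth measured after seven days incubation then overnight dye step; 0% = bacteria only wells and 100% = bacteria with antibiotic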
RecA splice inh: Mtb RecA intein splicing inhibition; P9WHJ3; cell-free RecA intein splicing, fluorescence; inhibition, % (concentration not given with the values); actives 0.75% (n = 290,000); AID 2221; in the data active means inhibition above about 30%;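 further: 0% = vehicle wells and 100% = reference inhibitor control wells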
Target sequence (P9WHJ3 whole entry, looked up, canonical isoform): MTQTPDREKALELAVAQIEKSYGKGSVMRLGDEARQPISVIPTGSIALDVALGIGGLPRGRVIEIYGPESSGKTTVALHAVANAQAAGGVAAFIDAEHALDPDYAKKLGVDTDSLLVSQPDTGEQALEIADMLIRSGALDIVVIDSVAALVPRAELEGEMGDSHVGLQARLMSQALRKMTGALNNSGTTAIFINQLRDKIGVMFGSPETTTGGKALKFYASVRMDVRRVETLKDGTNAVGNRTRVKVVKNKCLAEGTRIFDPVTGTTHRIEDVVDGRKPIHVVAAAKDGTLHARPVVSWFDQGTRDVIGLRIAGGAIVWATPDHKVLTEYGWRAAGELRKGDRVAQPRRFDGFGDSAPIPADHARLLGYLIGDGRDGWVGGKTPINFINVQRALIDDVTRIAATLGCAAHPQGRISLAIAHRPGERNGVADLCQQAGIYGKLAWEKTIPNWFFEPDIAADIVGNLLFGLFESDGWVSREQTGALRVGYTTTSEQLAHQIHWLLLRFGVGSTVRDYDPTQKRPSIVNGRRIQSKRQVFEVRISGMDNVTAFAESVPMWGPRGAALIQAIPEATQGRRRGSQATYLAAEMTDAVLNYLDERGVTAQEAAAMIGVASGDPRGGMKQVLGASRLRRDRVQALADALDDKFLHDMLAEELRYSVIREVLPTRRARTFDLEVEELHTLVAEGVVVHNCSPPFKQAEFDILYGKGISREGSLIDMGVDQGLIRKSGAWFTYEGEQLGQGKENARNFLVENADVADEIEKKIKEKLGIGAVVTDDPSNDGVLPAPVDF
GDH-TPI counter-1: inhibits GDH-TPI coupling enzymes, artifact for Mtb FBA screen. GDH-TPI coupled enzyme counterscreen, NADH absorbance. inhibition, % at 4.8 µM. actives 1.2% (n = 360,000). AID 588335;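 further: 0% = DMSO wells and 100% = wells lacking the enzyme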
CCHF vOTU inh: CCHFV vOTU protease inhibition; Pep-AMC fluorescence; inhibition, % at 11.5 µM; actives 0.55% (n = 370,000); further: 0% = vehicle wells with enzyme and 100% = no enzyme wells
Mtb FBA inh conf: Mtb FBA inhibition, confirmed; shares compounds with FBA Mtb inh; purified M. tuberculosis FBA, fluorescence read-out; inhibition, % at 1 µM; actives 78% (n = 5,600); AID 651616; in the data active means inhibition above about 27%;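 further: 0% = vehicle wells and 100% = reference inhibitor wells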
GDH-TPI counter-2: counter-screen for M. tuberculosis FBA inhibitors: GDH-TPI coupled enzyme inhibition | shares compounds with FBA Mtb inh | GDH-TPI coupled enzyme counterscreen, fluorescence | inhibition, % at 1 µM | actives 81% (n = 5,600); in the data active means inhibition above about 10%
GDH-TPI DR: inhibits GDH-TPI coupling enzymes in dose response. IC50, µM. AID 652145. GDH-TPI coupled enzyme assay, fluorescence, artifact counterscreen. shares compounds with FBA Mtb inh. actives 79% (n = 170); call rule not given here
An asterisk follows results filed as active; ? = inconclusive; / = no result given; + = active, no number. Unless noted, no stated cut-off is given here; in the data, active means inhibition above about 30%; inactive means the rest.

SMILES	FBA Mtb inh	Mtb betalactam	RecA splice inh	GDH-TPI counter-1	CCHF vOTU inh	Mtb FBA inh conf	GDH-TPI counter-2	others
COc1ccc(C(=O)N/C(=C/c2cccs2)C(=O)NN)cc1OC	2	5	6	11	3	/	/
O=C(C1CCC1)N1CCc2cc(S(=O)(=O)C3CCN(Cc4ccc(F)cc4)CC3)ccc21	/	/	/	/	5	/	/
COc1ccc(/C=N/Nc2nonc2N)cc1	2	1	1	25	-3	/	/
COc1ccc(-c2[nH]c(-c3cc(OC)c4c(c3)OCO4)nc2-c2ccccc2)cc1	61*	73	0	15	-10	+	+
Cc1nn(CCc2nn[nH]n2)c2nc(C(F)(F)F)cc(C(F)(F)F)c12	39*	24	-3	-10	-38	/	+
Fc1ccc(/C=C\c2nccc3c2[nH]c2ccccc23)cc1	74*	5	-1	2	-36	19	20*
Cc1cc2oc(=O)cc(CN3CCOCC3)c2cc1C	-3	-4	-3	18	5	/	/
Cc1oc2cc(O)ccc2c(=O)c1-c1ccccc1	71*	12	0	24	-48	199*	161*
COCCCn1cnc2oc3nc4ccccc4nc3c2c1=O	100*	-15	-4	9	-39	86*	64*
Nc1ccccc1NC(=O)c1ccccc1N	61*	-3	-1	7	-58	101*	87*
COC(=O)c1cnn(-c2ccccc2)c1/C=N/NC(=S)Nc1ccccc1	2	12	/	18	-2	/	/
CN1C(=O)c2ccccc2N(C)C1c1cccc(O)c1 (stereo unspecified)	59*	-3	-13	-2	-148	0	-4
C=CCN1C(=O)[C@@H](CC(=O)N2CCN(C(=O)c3ccco3)CC2)[C@]2(C(=O)OCC)CCCCC/C=C/12	/	/	/	/	-6	/	/
CC(C)n1cnc2c(Nc3cccc(F)c3)nc(NCCO)nc21	32*	-11	0	14	-2	109*	91*
O=C(Nc1ccc2c(c1)OCO2)c1cccs1	-1	1	-1	14	9	/	/
CCOC(=O)CC(=O)CSc1nc(C)cc(C)c1C#N	17	4	0	6	-15	/	/
S=C(N/N=C/c1cccs1)NC1CC2CCC1C2 (stereo unspecified)	-2	94	23	21	0	/	/
Cc1cccn2c(=O)c3cc(C(=O)O)n(C)c3nc12	81*	-6	-28	25	-61	80*	58*
Cc1cc(OC(C)C(=O)NCc2ccncc2)c2c(C)cc(=O)oc2c1 (stereo unspecified)	84*	-5	-2	8	-22	169*	159*
CCOc1cc(C2Nc3ccccc3NC3=C2C(=O)CC(C)(C)C3)ccc1O (stereo unspecified)	3	4	-3	6	2	/	/
Cc1ccc(C(=O)Nc2ccc3nccnc3c2)cc1	37*	-14	4	12	-39	44*	36*
Cc1nc(NC(=O)c2ccc(Br)o2)sc1C	-1	-2	0	29	14	/	/
COc1cccc(NC(=O)c2sc3nc(N4CCOCC4)c4c(c3c2N)CCCC4)c1	29*	7	-2	14	19	48*	45*
COc1ccc(-c2nn(CCC(=O)O)cc2CCC(=O)O)cc1	2	-14	1	-1	0	/	/
O=C(CSc1nc2ccccc2c(=O)[nH]1)Nc1ccccc1N1CCOCC1	33*	0	2	6	-9	97*	77*
SMILES	FBA Mtb inh	Mtb betalactam	RecA splice inh	GDH-TPI counter-1	CCHF vOTU inh	Mtb FBA inh conf	GDH-TPI counter-2	others
Cc1ccc(-n2c(=O)c3c(c4cc(C)ccc4n3C)n(CC(=O)NCC3CCCO3)c2=O)cc1 (stereo unspecified)	63*	/	/	16	-48	54*	50*
CCOC(=O)Nc1ccc2c(CN3C(=O)NC(CC)(CC)C3=O)cc(=O)oc2c1	/	-12	-5	/	-227	/	/
Cc1ccccc1N(C)C(=O)CN1CCN(c2nc(-c3ccccc3)cs2)CC1	/	/	/	/	1	/	/
O=C(Oc1ccc2ccc(=O)oc2c1)c1cccs1	66*	47	-27	6	-290	7	-5
COc1cccc(CC(=O)N(Cc2ccccc2)c2ccccc2C(=O)Nc2cc(OC)ccc2OC)c1	/	/	/	/	1	/	/
CCCCCc1c(-c2ccc(OC)cc2)ncn1CCc1ccccc1OC	/	/	/	/	20	/	/
Cc1ccc(S(=O)(=O)c2c(N)n(NC(=O)c3ccccc3C)c3nc4ccccc4nc23)cc1	39*	1	-2	9	-33	193*	143*
CC(C)=CCC/C(C)=C/CNCC(=O)N1c2ccccc2[C@]2(c3ccccc3)C[C@@H]3C(=O)N(C/C=C(\C)CCC=C(C)C)CC(=O)N3[C@H]12	/	/	/	/	18	/	/
Cc1cccc(Nc2nc(N3CCN(C)CC3)nc(N)c2[N+](=O)[O-])c1	-7	9	-1	23	3	/	/
CCc1cccc2c(C(C)c3ccccc3O)c[nH]c12 (stereo unspecified)	/	/	/	/	3	/	/
COc1ccc(C(=O)NCCCNc2nc3cc(C)cc(C)c3cc2C#N)cc1	37*	/	/	0	-3	3	-6
CN(C)CCCNc1cc(-c2ccccc2)nc2cc(-c3cccc(F)c3)nn12	78*	100	-3	-1	-82	78*	61*
CCCCCN(C(=O)CCc1cn(CCCCC)c2ccccc12)c1ccc(N(C)c2ccccn2)cc1	/	/	/	/	4	/	/
Cc1cc(N2CCOCC2)nc2ccc(NC(=O)CCC(=O)N3CCN(c4ccccc4F)CC3)cc12	50*	-4	-3	16	-34	76*	55*
COc1ccc2oc(=O)c(-c3nc(C)cs3)cc2c1	35*	?	-18	13	-25	111*	78*
Cc1cccc(-c2nnc(SCC(=O)Nc3ccc(-c4nc5ccc(C)cc5s4)cc3)n2Cc2ccco2)c1	/	/	/	/	-41	/	/
CCCCc1ccc(NC=C2C(=O)OC3(CCCCC3)OC2=O)cc1	1	97	0	0	14	/	/
Cc1cc(N2CCN(C)CC2)nc2ccc(NC(=O)CCC(=O)NCc3ccco3)cc12	32*	-13	-1	5	-30	68*	69*
COc1ccc(-c2c[n+]3c4n2CCCCC4=C(c2ccccc2)C3)cc1	106*	99	11	20	-78	-2	-4
